This is an account of results in the supplement of paper PMC9399229.

Several values for one entry are separate records, joined by “and”; a condition that tells them apart may be missing. Identical values can stand only once. Counter-ions that a name gives are not always drawn. ± gives the standard deviation of the averaged measurements. Over roughly 1,900 compounds, “relative cell viability (CellTiter-Glo), compound alone” has its median near 1; the lowest 2% begin near 0.16. What follows is part of a selection rich in the lowest values, with near analogues and random picks from the rest.

The subject of this assay is Hep3B. The assay is described as follows: relative cell viability (CellTiter-Glo), compound alone (fraction); higher = more viable cells (less growth inhibition). Conditions: cabozantinib 0 µM; 4 days.
For `CC(C)c1ccc(NC(=O)Cn2cnc3c2c(=O)n(C)c(=O)n3C)cc1`, the relative cell viability was 1.02 ± 0.041. For `Cc1ccc(C(=O)N(CCCN)[C@@H](c2oc3cc(Cl)ccc3c(=O)c2Cc2ccccc2)C(C)C)cc1`, the relative cell viability is 0.245 ± 0.0053. The figure for `CC1=C(C(=O)Nc2cc3cn[nH]c3cc2F)C(c2ccc(C(F)(F)F)cc2)CC(=O)N1` (stereo not drawn) is 1.3 ± 0.16.

The molecule `CN(C)C(=S)NN=C(c1ccccn1)c1ccccn1` showed a relative cell viability of 0.265 ± 0.025. The figure for `C/C(=N\NC(=S)N1CCC1)c1ccccn1` is 0.0813 ± 0.0087; for `CCN(CC)C(=S)SSC(=S)N(CC)CC` [Disulfiram] it is 0.134 ± 0.012; for `CN1CCN(c2ccc(OC(F)(F)F)c(Nc3ncc4c(n3)-c3c(c(C(N)=O)nn3CCO)CC4)c2)CC1` it is 0.48 ± 0.02. In the case of `O=C(N/N=C/c1ccc(O)c(O)c1)c1cc2ccccc2cc1O` [Dynasore] it was 0.932 ± 0.05; in that of `Cc1nc2c([nH]1)-c1ccccc1N(C(=O)c1ccc(NC(=O)c3ccccc3-c3ccccc3)cc1)CC2` [Conivaptan HCl], 1.12 ± 0.15; in that of `C[C@@H](O[C@H]1OCCN(Cc2nn(P(=O)(O)O)c(=O)[nH]2)[C@H]1c1ccc(F)cc1)c1cc(C(F)(F)F)cc(C(F)(F)F)c1` [Fosaprepitant dimeglumine salt], 1.04 ± 0.1. For `O=C(O)C1=CO[C@@H](O[C@@H]2O[C@H](CO)[C@@H](O)[C@H](O)[C@H]2O)[C@@H]2C(CO)=CC[C@H]12` [Geniposidic acid], the relative cell viability was 1.04 ± 0.16.

Take `CNC(=O)c1ccccc1Nc1nc(Nc2ccc(N3CCOCC3)cc2OC)ncc1Cl`: the relative cell viability was found to be 0.273 ± 0.0076. `CCOc1cc(N2CCC(O)CC2)ccc1Nc1ncc2c(n1)N(C)c1ccccc1C(=O)N2C`: the relative cell viability was determined as 1.14 ± 0.05. In the case of `COc1cc(N2CCC(N)CC2)ccc1Nc1ncc(Cl)c(-c2c[nH]c3ccccc23)n1` it was 0.138 ± 0.00027. Molecule `Nc1ncnc2c1C(=O)N(c1ccc([C@H]3CC[C@H](CC(=O)O)CC3)cc1)CCO2` yielded a relative cell viability of 1.289 ± 0.0053.

For `CC(C)C[C@H](NP(=O)(O)O[C@@H]1O[C@@H](C)[C@H](O)[C@@H](O)[C@H]1O)C(=O)N[C@@H](Cc1c[nH]c2ccccc12)C(=O)O` [Phosphoramidon Disodium Salt], the relative cell viability stood at 1.169 ± 0.0058. Turning to `Cn1nnc2c(C(N)=O)ncn2c1=O` [Temozolomide], the relative cell viability is 1.25 ± 0.15. On to `Cc1cc(N2CCOCC2)ccc1Nc1nc(NC2CCCCC2)c2[nH]cnc2n1`, for which the relative cell viability came to 0.971 ± 0.072.

For `CC(C)(C)c1ccc(-c2nc3ccccc3[nH]2)cc1`, the relative cell viability was 0.591 ± 0.042.

In the case of `COc1cc2c(c(OC)c1OC)-c1c(cc3c(c1OC)OCO3)CC(C)C(C)C2` (stereo not drawn) [Schisandrin B (Sch B)], the relative cell viability was 0.988 ± 0.053. The figure for `Nc1ccc2ncnc(NCCc3ccc(Oc4ccccc4)cc3)c2c1` is 1.22 ± 0.066; for `Cn1nnc(-c2ccc3c(c2)[nH]c2nc(Cc4ccccc4)nc(NC4CCC(N)CC4)c23)n1` (stereo not drawn) it is 0.194 ± 0.0028. In the case of `CN(C)CCC[C@@]1(c2ccc(F)cc2)OCc2cc(C#N)ccc21` [Escitalopram Oxalate] it was 1.13 ± 0.13; in that of `N#CSc1cc(SC#N)c(N)nc1N`, 1.061 ± 0.0035; in that of `CCOC(=O)c1ccc(N2NC(=O)C(=Cc3ccc([N+](=O)[O-])o3)C2=O)cc1`, 0.977 ± 0.14. Molecule `Cn1cc(-c2ccc3c(c2)CCN3C(=O)Cc2cccc(C(F)(F)F)c2)c2c(N)ncnc21` had a relative cell viability of 1.34 ± 0.066.

In turn, `CC(C)(C)c1cc(C(=O)C(C#N)=NNc2cccc(Cl)c2)no1` showed a relative cell viability of 1.11 ± 0.17. With `O=C(NC1CCNCC1)c1n[nH]cc1NC(=O)c1c(Cl)cccc1Cl`, the relative cell viability was 0.157 and 0.162. Turning to `O=C(NC1CCOCC1)c1ccc(-c2cc(-c3c[nH]nc3-c3ccccn3)ccn2)cc1`, the relative cell viability came to 1.23 ± 0.2. In the case of `CC(=O)OCOC(=O)CN(CC(=O)OCOC(C)=O)c1ccccc1OCCOc1ccccc1N(CC(=O)OCOC(C)=O)CC(=O)OCOC(C)=O` it was 1.12 ± 0.016. The molecule `CNC(=O)[C@@H](c1ccccc1)N1CCc2cc(OC)c(OC)cc2[C@@H]1CCc1ccc(C(F)(F)F)cc1` [Almorexant HCl] yielded a relative cell viability of 1.19 ± 0.11. In the case of `Cc1c(N(C)C)c(=O)n(-c2ccccc2)n1C` [Amidopyrine] it was 1.07 ± 0.062; in that of `COc1ccc2c(Oc3ccc(NC(=O)c4c(C)n(CC(C)(C)O)n(-c5ccccc5)c4=O)nc3)ccnc2c1`, 1.16 ± 0.024. In the case of `O=C(NNc1nc2cc(F)ccc2n2cccc12)c1cnccn1` it was 0.383 ± 0.013. On to `C=C1C(=O)[C@]23[C@H](O)[C@H]1CC[C@H]2[C@@]12CO[C@]3(O)[C@@H](O)[C@@H]1C(C)(C)CC[C@@H]2O` [Oridonin], for which the relative cell viability is 0.9649 ± 0.0085. `CCS(=O)(=O)N1CC(CC#N)(n2cc(-c3ncnc4[nH]ccc34)cn2)C1` showed a relative cell viability of 0.983 ± 0.088.

With `CO[C@H]1/C=C\C=C(/C)C(=O)NC2=CC(=O)C(NCCN(C)C)=C(C[C@@H](C)C[C@H](OC)[C@H](O)[C@@H](C)/C=C(\C)[C@@H]1OC(N)=O)C2=O` [17-DMAG (Alvespimycin) HCl], the relative cell viability came out at 0.267 ± 0.043.

Molecule `CN1CC[C@H](c2c(O)cc(O)c3c(=O)cc(-c4ccccc4Cl)oc23)[C@H](O)C1` [Flavopiridol (Alvocidib)] returned a relative cell viability of 0.143 ± 0.043. `CN1CC[C@H](c2c(O)cc(O)c3c(=O)cc(-c4ccccc4Cl)oc23)[C@H](O)C1` [Flavopiridol HCl] gave a relative cell viability of 0.183 ± 0.015.

In turn, `CC(=O)N1c2ccc(-c3ccc(C(=O)O)cc3)cc2[C@H](Nc2ccc(Cl)cc2)C[C@@H]1C` yielded a relative cell viability of 0.698 ± 0.027. In turn, `N#Cc1c(NC(=O)c2cccc3ccccc23)sc2c1CCCC2` [JNK Inhibitor IX] yielded a relative cell viability of 1.1 ± 0.056.

`Cc1cc2c(cc1CC(=O)c1sccc1S(=O)(=O)Nc1onc(C)c1Cl)OCO2` [Sitaxentan sodium] registered a relative cell viability of 1.18 ± 0.062. Consider `COc1cc(OC)c2c(=O)[nH]c(-c3cc(C)c(OCCO)c(C)c3)nc2c1`, for which the relative cell viability was 0.805 ± 0.0086.
